# Test results reported in publication doi:10.1101/2024.03.05.583629.
# What was measured:
# [1] = molecular target: pT7_6His-AlfaTag-HOXD13 (human, UniProt P35453 263-343); test: PADIT-seq; conditions: dsDNA, one strand shown
# [2] = molecular target: pT7_6His-AlfaTag-ZIF268 (human, UniProt P18146 335-423); test: PADIT-seq; conditions: dsDNA, one strand shown
# pT7_6His-AlfaTag-HOXD13, sequence (P35453 263-343): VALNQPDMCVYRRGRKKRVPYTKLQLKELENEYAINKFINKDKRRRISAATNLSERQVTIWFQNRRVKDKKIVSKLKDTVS
Sequence,binding signal [1],binding signal [2]
CTCGAGGATATCAAGATCTGGCCTCGGCCTTTTAAAAGGAACCTCTAGCTAGCCGACTCACTATAGGGATAATCGCCCTGAGCAAAGACC,2.5 ± 0.0673 log2FC,0.098 ± 0.0706 log2FC
CTCGAGGATATCAAGATCTGGCCTCGGCAACCTAAAAGGAACCTCTAGCTAGCCGACTCACTATAGGGATAATCGCCCTGAGCAAAGACC,-0.715 ± 0.12 log2FC,0.113 ± 0.099 log2FC
CTCGAGGATATCAAGATCTGGCCTCGGCCGCCCACTGGGAACCTCTAGCTAGCCGACTCACTATAGGGATAATCGCCCTGAGCAAAGACC,-0.571 ± 0.123 log2FC,0.278 ± 0.104 log2FC
CTCGAGGATATCAAGATCTGGCCTCGGCTAATGGGCGGGAACCTCTAGCTAGCCGACTCACTATAGGGATAATCGCCCTGAGCAAAGACC,0.254 ± 0.0964 log2FC,0.0526 ± 0.0899 log2FC
CTCGAGGATATCAAGATCTGGCCTCGGCGCGGGGGCGGGAACCTCTAGCTAGCCGACTCACTATAGGGATAATCGCCCTGAGCAAAGACC,-0.903 ± 0.133 log2FC,3.63 ± 0.0947 log2FC
CTCGAGGATATCAAGATCTGGCCTCGGCCTTTTATGCGGAACCTCTAGCTAGCCGACTCACTATAGGGATAATCGCCCTGAGCAAAGACC,1.88 ± 0.0756 log2FC,0.00428 ± 0.0795 log2FC
CTCGAGGATATCAAGATCTGGCCTCGGCAGCCCACGCGGAACCTCTAGCTAGCCGACTCACTATAGGGATAATCGCCCTGAGCAAAGACC,-0.926 ± 0.109 log2FC,0.806 ± 0.0795 log2FC
CTCGAGGATATCAAGATCTGGCCTCGGCGCGTGGTATGGAACCTCTAGCTAGCCGACTCACTATAGGGATAATCGCCCTGAGCAAAGACC,-1.06 ± 0.113 log2FC,0.45 ± 0.0837 log2FC
CTCGAGGATATCAAGATCTGGCCTCGGCAGATTAAAAGGAACCTCTAGCTAGCCGACTCACTATAGGGATAATCGCCCTGAGCAAAGACC,1.14 ± 0.0686 log2FC,0.0127 ± 0.0692 log2FC
CTCGAGGATATCAAGATCTGGCCTCGGCTTTTTAGTTGGAACCTCTAGCTAGCCGACTCACTATAGGGATAATCGCCCTGAGCAAAGACC,0.658 ± 0.103 log2FC,0.189 ± 0.0984 log2FC
CTCGAGGATATCAAGATCTGGCCTCGGCCGCCCACTAGGAACCTCTAGCTAGCCGACTCACTATAGGGATAATCGCCCTGAGCAAAGACC,-0.944 ± 0.114 log2FC,0.246 ± 0.0891 log2FC
CTCGAGGATATCAAGATCTGGCCTCGGCGTTTTAGGCGGAACCTCTAGCTAGCCGACTCACTATAGGGATAATCGCCCTGAGCAAAGACC,-0.768 ± 0.146 log2FC,0.0528 ± 0.123 log2FC
CTCGAGGATATCAAGATCTGGCCTCGGCACTATAAAAGGAACCTCTAGCTAGCCGACTCACTATAGGGATAATCGCCCTGAGCAAAGACC,2.93 ± 0.0918 log2FC,0.0278 ± 0.1 log2FC
CTCGAGGATATCAAGATCTGGCCTCGGCGTTTTATTGGGAACCTCTAGCTAGCCGACTCACTATAGGGATAATCGCCCTGAGCAAAGACC,3.37 ± 0.0853 log2FC,0.0618 ± 0.0949 log2FC
CTCGAGGATATCAAGATCTGGCCTCGGCGCGTGGACAGGAACCTCTAGCTAGCCGACTCACTATAGGGATAATCGCCCTGAGCAAAGACC,-1.05 ± 0.134 log2FC,0.15 ± 0.106 log2FC
CTCGAGGATATCAAGATCTGGCCTCGGCCTTTTAGTGGGAACCTCTAGCTAGCCGACTCACTATAGGGATAATCGCCCTGAGCAAAGACC,1.46 ± 0.0766 log2FC,0.00894 ± 0.0794 log2FC
CTCGAGGATATCAAGATCTGGCCTCGGCATTTTATATGGAACCTCTAGCTAGCCGACTCACTATAGGGATAATCGCCCTGAGCAAAGACC,3.31 ± 0.0819 log2FC,0.238 ± 0.0895 log2FC
CTCGAGGATATCAAGATCTGGCCTCGGCTCATGGGCGGGAACCTCTAGCTAGCCGACTCACTATAGGGATAATCGCCCTGAGCAAAGACC,-1.04 ± 0.124 log2FC,0.0784 ± 0.105 log2FC
CTCGAGGATATCAAGATCTGGCCTCGGCCGCCCATCCGGAACCTCTAGCTAGCCGACTCACTATAGGGATAATCGCCCTGAGCAAAGACC,-1.06 ± 0.122 log2FC,0.00306 ± 0.0965 log2FC
CTCGAGGATATCAAGATCTGGCCTCGGCTTTTTAGTGGGAACCTCTAGCTAGCCGACTCACTATAGGGATAATCGCCCTGAGCAAAGACC,1.59 ± 0.0858 log2FC,0.00131 ± 0.0904 log2FC
CTCGAGGATATCAAGATCTGGCCTCGGCGCGCAGGCGGGAACCTCTAGCTAGCCGACTCACTATAGGGATAATCGCCCTGAGCAAAGACC,-1.07 ± 0.126 log2FC,0.339 ± 0.0965 log2FC
CTCGAGGATATCAAGATCTGGCCTCGGCATTTTACTCGGAACCTCTAGCTAGCCGACTCACTATAGGGATAATCGCCCTGAGCAAAGACC,0.755 ± 0.0905 log2FC,0.0783 ± 0.0882 log2FC
CTCGAGGATATCAAGATCTGGCCTCGGCCTTTTAGAGGGAACCTCTAGCTAGCCGACTCACTATAGGGATAATCGCCCTGAGCAAAGACC,1.1 ± 0.092 log2FC,0.0179 ± 0.0928 log2FC
CTCGAGGATATCAAGATCTGGCCTCGGCCAGATAAAAGGAACCTCTAGCTAGCCGACTCACTATAGGGATAATCGCCCTGAGCAAAGACC,0.383 ± 0.117 log2FC,0.0449 ± 0.11 log2FC
CTCGAGGATATCAAGATCTGGCCTCGGCCATCCACGCGGAACCTCTAGCTAGCCGACTCACTATAGGGATAATCGCCCTGAGCAAAGACC,-1.04 ± 0.111 log2FC,0.00839 ± 0.0869 log2FC
CTCGAGGATATCAAGATCTGGCCTCGGCCGCCCAGGAGGAACCTCTAGCTAGCCGACTCACTATAGGGATAATCGCCCTGAGCAAAGACC,-1.1 ± 0.149 log2FC,0.0116 ± 0.118 log2FC

Sequence,binding signal [1],binding signal [2]
CTCGAGGATATCAAGATCTGGCCTCGGCGGGTTAAAAGGAACCTCTAGCTAGCCGACTCACTATAGGGATAATCGCCCTGAGCAAAGACC,0.632 ± 0.0825 log2FC,0.0267 ± 0.0801 log2FC
CTCGAGGATATCAAGATCTGGCCTCGGCCTTTTACGAGGAACCTCTAGCTAGCCGACTCACTATAGGGATAATCGCCCTGAGCAAAGACC,3.52 ± 0.0778 log2FC,0.0308 ± 0.0876 log2FC
CTCGAGGATATCAAGATCTGGCCTCGGCTTATGGGCGGGAACCTCTAGCTAGCCGACTCACTATAGGGATAATCGCCCTGAGCAAAGACC,1.03 ± 0.0902 log2FC,0.0657 ± 0.0898 log2FC
CTCGAGGATATCAAGATCTGGCCTCGGCGCGACAGCGGGAACCTCTAGCTAGCCGACTCACTATAGGGATAATCGCCCTGAGCAAAGACC,-1.04 ± 0.131 log2FC,0.028 ± 0.102 log2FC
CTCGAGGATATCAAGATCTGGCCTCGGCCTTTTATCGGGAACCTCTAGCTAGCCGACTCACTATAGGGATAATCGCCCTGAGCAAAGACC,1.63 ± 0.0763 log2FC,0.0806 ± 0.0794 log2FC
CTCGAGGATATCAAGATCTGGCCTCGGCCTATGGGCGGGAACCTCTAGCTAGCCGACTCACTATAGGGATAATCGCCCTGAGCAAAGACC,-0.949 ± 0.119 log2FC,0.0355 ± 0.0969 log2FC
CTCGAGGATATCAAGATCTGGCCTCGGCGCGTGGATAGGAACCTCTAGCTAGCCGACTCACTATAGGGATAATCGCCCTGAGCAAAGACC,-0.997 ± 0.122 log2FC,0.0372 ± 0.0987 log2FC
CTCGAGGATATCAAGATCTGGCCTCGGCCGCCGACGCGGAACCTCTAGCTAGCCGACTCACTATAGGGATAATCGCCCTGAGCAAAGACC,-0.893 ± 0.142 log2FC,0.21 ± 0.115 log2FC
CTCGAGGATATCAAGATCTGGCCTCGGCGCGTGGAATGGAACCTCTAGCTAGCCGACTCACTATAGGGATAATCGCCCTGAGCAAAGACC,-0.959 ± 0.133 log2FC,0.0778 ± 0.106 log2FC
CTCGAGGATATCAAGATCTGGCCTCGGCGCGTGGTTAGGAACCTCTAGCTAGCCGACTCACTATAGGGATAATCGCCCTGAGCAAAGACC,-0.958 ± 0.117 log2FC,0.357 ± 0.094 log2FC
CTCGAGGATATCAAGATCTGGCCTCGGCATATTAAAAGGAACCTCTAGCTAGCCGACTCACTATAGGGATAATCGCCCTGAGCAAAGACC,2.69 ± 0.07 log2FC,0.0247 ± 0.0768 log2FC
CTCGAGGATATCAAGATCTGGCCTCGGCTTTTTACAGGGAACCTCTAGCTAGCCGACTCACTATAGGGATAATCGCCCTGAGCAAAGACC,3.18 ± 0.0923 log2FC,0.066 ± 0.102 log2FC
CTCGAGGATATCAAGATCTGGCCTCGGCAAACTAAAAGGAACCTCTAGCTAGCCGACTCACTATAGGGATAATCGCCCTGAGCAAAGACC,-0.484 ± 0.203 log2FC,0.0456 ± 0.191 log2FC
CTCGAGGATATCAAGATCTGGCCTCGGCTTTTTACCAGGAACCTCTAGCTAGCCGACTCACTATAGGGATAATCGCCCTGAGCAAAGACC,0.621 ± 0.101 log2FC,0.0254 ± 0.098 log2FC
CTCGAGGATATCAAGATCTGGCCTCGGCCGCGACCGCGGAACCTCTAGCTAGCCGACTCACTATAGGGATAATCGCCCTGAGCAAAGACC,-0.85 ± 0.123 log2FC,0.0618 ± 0.097 log2FC
CTCGAGGATATCAAGATCTGGCCTCGGCGCGGATGCGGGAACCTCTAGCTAGCCGACTCACTATAGGGATAATCGCCCTGAGCAAAGACC,0.465 ± 0.106 log2FC,0.109 ± 0.102 log2FC
CTCGAGGATATCAAGATCTGGCCTCGGCTCGTGGGCGGGAACCTCTAGCTAGCCGACTCACTATAGGGATAATCGCCCTGAGCAAAGACC,-0.771 ± 0.106 log2FC,2.74 ± 0.0778 log2FC
CTCGAGGATATCAAGATCTGGCCTCGGCGCGTGGCATGGAACCTCTAGCTAGCCGACTCACTATAGGGATAATCGCCCTGAGCAAAGACC,-1.09 ± 0.127 log2FC,0.0324 ± 0.101 log2FC
CTCGAGGATATCAAGATCTGGCCTCGGCTTTTTATTTGGAACCTCTAGCTAGCCGACTCACTATAGGGATAATCGCCCTGAGCAAAGACC,2.91 ± 0.0833 log2FC,0.188 ± 0.0912 log2FC
CTCGAGGATATCAAGATCTGGCCTCGGCCATTGGGCGGGAACCTCTAGCTAGCCGACTCACTATAGGGATAATCGCCCTGAGCAAAGACC,-0.505 ± 0.104 log2FC,0.139 ± 0.0899 log2FC
CTCGAGGATATCAAGATCTGGCCTCGGCGCGTGGGTCGGAACCTCTAGCTAGCCGACTCACTATAGGGATAATCGCCCTGAGCAAAGACC,-0.691 ± 0.125 log2FC,1.38 ± 0.0983 log2FC
CTCGAGGATATCAAGATCTGGCCTCGGCCGCCCAATGGGAACCTCTAGCTAGCCGACTCACTATAGGGATAATCGCCCTGAGCAAAGACC,-0.785 ± 0.113 log2FC,0.0226 ± 0.0907 log2FC
CTCGAGGATATCAAGATCTGGCCTCGGCGTTTTACCAGGAACCTCTAGCTAGCCGACTCACTATAGGGATAATCGCCCTGAGCAAAGACC,0.423 ± 0.103 log2FC,0.0291 ± 0.0981 log2FC
CTCGAGGATATCAAGATCTGGCCTCGGCCGCTTTCGCGGAACCTCTAGCTAGCCGACTCACTATAGGGATAATCGCCCTGAGCAAAGACC,-1.06 ± 0.128 log2FC,0.0116 ± 0.104 log2FC
CTCGAGGATATCAAGATCTGGCCTCGGCGGGATAAAAGGAACCTCTAGCTAGCCGACTCACTATAGGGATAATCGCCCTGAGCAAAGACC,0.241 ± 0.0798 log2FC,0.0461 ± 0.0742 log2FC
CTCGAGGATATCAAGATCTGGCCTCGGCATTTTAATAGGAACCTCTAGCTAGCCGACTCACTATAGGGATAATCGCCCTGAGCAAAGACC,2.83 ± 0.073 log2FC,0.0148 ± 0.0814 log2FC
